Test results published in PMC4552634, “A New Set of Chemical Starting Points with Plasmodium falciparum Transmission-Blocking Potential for Antimalarial Drug Discovery” (PLoS ONE, 2015).
In all, about 13,000 compounds went through this assay and about 3,200 (25%) showed an effect of 50% or more. This is one part of the list.

The compounds below were run on P. falciparum stage V gametocytes. Conditions: 48 h, 5 µM; inhibitor.
Design: BacTiter-Glo ATP luminescence viability of purified stage V gametocytes in 384-well plates, per cent inhibition versus DMSO

Structure (SMILES) | % Inhibition [%]
Cc1noc(-c2ccccc2)c1NC(=O)NC1CCN(CCCCCNC(=O)/C=C/c2ccc(Cl)c(Cl)c2)CC1 [TCMDC-135890] | -22.75
CCCc1cc(OC)c(CC2c3cc(O)c(Cl)cc3CCN2C)cc1OC (centres unmarked) [TCMDC-137166] | 27.65
O=c1c(Br)c(C(F)(F)F)[nH]c2ccc(Oc3ccccc3)cc12 [TCMDC-135798] | -15.2
Cc1ccc(Nc2ccnc(Nc3ccc(C)c(F)c3)n2)cc1O [TCMDC-138498] | 0.05121
Cc1cc(C(F)(F)F)cc(-n2ncc(-c3ccc(C(=O)NCCNCc4ccccc4)cc3)c2N)n1 [TCMDC-136659] | -53.07
CCc1ccc(C2CCN(CCCCNC(=O)c3ccc(NC(=O)c4ccc(Cl)cc4)cc3)CC2)c(OC(C)=O)c1 [TCMDC-138648] | 96.99
Cc1ccccc1C1CCN(C2CCC(NC(=O)/C=C/c3cccc(Cl)c3)CC2)CC1 (stereo not drawn) [TCMDC-133508] | -91.25
CCCCCCCCn1c2c(c(=N)c3c1CCC3)CCCC2 [TCMDC-125653] | 74.53
CCOC(=O)c1cccc(NC(=O)Nc2cccc(-c3ncc(OCCCN)c4c3nc(-c3nonc3N)n4CC)c2)c1 [TCMDC-136205] | 109.2
CCn1c(Cc2ccccc2)nnc1Sc1ccc([N+](=O)[O-])c(C#N)c1 [TCMDC-135236] | 79.04
c1ccc(C2CCN(Cc3ccc(-c4c[nH]c5nc(NC6CCCC6)ncc45)cc3)CC2)cc1 [TCMDC-133772] | -64.75
CCCC/C=C(\Cl)c1ccc(O)c2c1C[C@H]1C[C@H]3[C@H](N(C)C)C(=O)C(C(N)=O)=C(O)[C@@]3(O)C(=O)C1=C2O [TCMDC-138656] | 85.94
CC(=O)NCC(=O)NC1=NC(C)(C)N(OCc2ccc3ccccc3c2)C(N)=N1 [TCMDC-131579] | 9.815
Cc1nc2ccc(NC(=O)Nc3ccnc4ccc(C(F)(F)F)cc34)cc2o1 [TCMDC-139534] | -18.3
COc1ccc(Nc2nccc(-c3c(-c4cccc(NC(=O)c5c(F)cccc5F)c4)nn4ccccc34)n2)cc1Cl [TCMDC-135970] | -50.42
CC[C@H]1CN2CC[C@@H]1C[C@H]2[C@H](O)c1cc(N2CCC(c3ccccc3)CC2)nc2ccc(OC)cc12 [TCMDC-141435] | 91.21
O=C(NCCCCCN1CCC(c2c[nH]c3ccccc23)CC1)c1ccc(-c2ccccc2)nc1 [TCMDC-139157] | -73.03
CCNCc1ccc(-c2cccc(-c3nc4ccccc4[nH]3)c2)cc1 [TCMDC-132568] | 85.38
CC1(C)CC(NCCCCCCCOc2ccc(OCc3ccccc3)cc2)CC(C)(C)N1 [TCMDC-138958] | 104
CN(C)CCCNCc1ccc(-c2ccc(C(F)(F)F)cc2)cc1 [TCMDC-140011] | 92.27
Cc1ncsc1CCN1C(=O)CC2(C1=O)C(=O)N(Cc1ccccc1)c1ccc(Cl)cc12 (stereo not drawn) [TCMDC-136701] | 2.069
NC1=NC(c2ccccc2)(c2ccccc2)C(=O)N1CCOc1ccccc1 [TCMDC-136493] | -46.39
CCc1cn2c3c(cc(C(=O)N[C@@H](Cc4ccccc4)[C@H](O)CNC4CCCCC4)cc13)N(C)S(=O)(=O)C2 [TCMDC-135389] | 12.74
CC(C)CC1(C(=O)OC(C)(C)C)CC(C(=O)OC(C)(C)C)C(c2cccs2)N1C(=O)c1ccc(C(C)(C)C)cc1 (stereo not drawn) [TCMDC-138807] | 77.31
CN1CCCC(CN2CCN(Cc3ccc(-c4cccc(-c5nc6ccccc6[nH]5)c4)cc3)CC2)C1 (centres unmarked) [TCMDC-133916] | 44.74

Structure (SMILES) | % Inhibition [%]
O=[N+]([O-])c1ccccc1/C=N/Nc1ccnc2cc(Cl)ccc12 [TCMDC-123965] | -67.83
COc1cc2c(cc1OC)CN(c1cc(N)c3cc(OC)c(OC)cc3n1)CC2.CS(=O)(=O)O [TCMDC-131968] | 54.76
O=C(NC1CCCCC1)c1csc(C2CCCN(C(=O)c3ccc(O)c(-c4cccc(C(F)(F)F)c4)c3)C2)n1 (stereo not drawn) [TCMDC-140156] | 5.189
CNc1ccc(CNCc2cccc(-c3ccc(-c4nc5c(C)cccc5[nH]4)cc3)c2)cc1 [TCMDC-132979] | -24.36
Cc1noc(C)c1-c1cccc(CNCc2cccc(-c3cccc(-c4nc5cccc(C)c5[nH]4)c3)c2)c1.O=C(O)C(F)(F)F [TCMDC-133050] | -47.47
O=[N+]([O-])c1ccc2ncnc(Nc3ccc(F)c(Cl)c3)c2c1 [TCMDC-123784] | 0.775
O=C(Nc1cccc(-c2csc(-c3nc4ccccc4[nH]3)c2)c1)c1ccoc1 [TCMDC-132404] | 1.607
O=C(Nc1cc(Cl)cc(Cl)c1)c1cc(Cl)c(=O)n(Cc2cccc(Cl)c2)c1 [TCMDC-123809] | -55.71
CCCc1ccc(Nc2nc(C)cc(N(CC)CCCN3CCCCC3)n2)cc1 [TCMDC-132453] | 39.01
CCn1cc(CN2C(=O)C(c3ccccc3)(c3ccccc3)N=C2N)cn1 [TCMDC-136798] | 10.89
CCOc1ccc(C(=O)Nc2cc(Br)c3c(c2)CNCC3)cc1Br [TCMDC-139729] | 61.1
CCNc1cc(C(=O)N[C@@H](Cc2ccccc2)[C@H](O)CNCc2cc(C#N)ccc2OC)cc(N2CCCC2=O)c1 [TCMDC-141684] | 32.6
Cc1cccc(CN2CCCN(Cc3ccc(C(=O)Nc4ccc(C(C)(C)C)cc4)cc3)CC2)c1 [TCMDC-136434] | -28
CCN(CC)CC(O)Cc1c2ccc([N+](=O)[O-])cc2nc2cc(OC)c(OC)cc12 (stereo not drawn) [TCMDC-138126] | 37.45
O=C(Nc1cccc(-c2ccc(-c3nc4cc(F)ccc4[nH]3)s2)c1)c1ccncc1 [TCMDC-136968] | -9.65
COc1cc(Nc2nccc(N3CCC(NC(=O)Nc4cccc(C(C)=O)c4)C3)n2)cc(OC)c1OC (centres unmarked) [TCMDC-133621] | -9.129
CCCCNC(=O)c1[nH]c2c(NC(=O)COc3ccccc3)cccc2c1-c1cccc(NC(=O)C(N)CO)c1 (centres unmarked) [TCMDC-140060] | -98.74
O=C(NCCCN1CCN(c2cccc(Cl)c2)CC1)c1ccc(-c2nc3cc(Cl)c(Cl)cc3[nH]2)cc1 [TCMDC-140077] | 1.638
O=C(Nc1cccc(-c2ccc(-c3nc4ccc(C(F)(F)F)cc4[nH]3)cc2)c1)c1ccoc1 [TCMDC-136848] | -29.98
COc1ccc(-c2cccc(NC(=O)c3cccc(Cl)c3)c2)cc1CN1CCNCC1 [TCMDC-132613] | 106.1
FC(F)(F)c1ccc2nc(-c3ccc(-c4cccc(CN5CCCCC5)c4)cc3)[nH]c2c1 [TCMDC-133886] | -44.09
CS(=O)(=O)CCNCc1ccc(-c2ccc3ncnc(Nc4ccc(OCc5ccccc5)c(Cl)c4)c3c2)o1 [TCMDC-138467] | 19.81
OCC1CCN(Cc2ccc(-c3ccc(-c4nc5ccc(C(F)(F)F)cc5[nH]4)cc3)cc2)CC1 [TCMDC-133124] | -13.18
FC(F)(F)c1ccc(Nc2nnnc3ccccc23)cc1 [TCMDC-125603] | 38.58
Fc1ccc2nc(-c3cccc(-c4cccc(CNCc5ccccc5)c4)c3)[nH]c2c1 [TCMDC-132699] | -56.67
